UHRF1 MBD2 ctr = human UHRF1 methylated DNA binding inhibitors. Q96T88. UHRF1 binding to methylated oligo, TR-FRET. inhibition, % at 4.4 µM. hit rate 0.75% among 370,000. AID 687016; in the data active = inhibition above about 21%;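 note: UHRF1 SRA domain binding a hemimethylated CpG hairpin DNA probe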
MBD2 inh = inhibitors of human MBD2 binding to methylated oligonucleotide. Q9UBB5. hit rate 0.31% among 370,000. inhibition, % at 4.4 µM. AID 686964. TR-FRET; in the data active = inhibition above about 13%
Target sequence (Q9UBB5 whole entry, looked up): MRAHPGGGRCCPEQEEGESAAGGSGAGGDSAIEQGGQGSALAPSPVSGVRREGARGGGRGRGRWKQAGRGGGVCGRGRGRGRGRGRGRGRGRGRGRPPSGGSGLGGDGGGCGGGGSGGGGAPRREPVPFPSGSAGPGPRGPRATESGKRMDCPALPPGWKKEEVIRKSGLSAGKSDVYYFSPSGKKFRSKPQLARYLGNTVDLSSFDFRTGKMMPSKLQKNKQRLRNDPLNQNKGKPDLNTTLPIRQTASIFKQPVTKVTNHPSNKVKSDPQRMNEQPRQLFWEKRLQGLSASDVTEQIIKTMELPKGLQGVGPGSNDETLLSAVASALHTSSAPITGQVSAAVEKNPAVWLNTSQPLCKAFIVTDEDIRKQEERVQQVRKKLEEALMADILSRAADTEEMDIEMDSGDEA
PRMT1 FP inh = blocks human protein arginine methyltransferase 1 | Q99873 | recombinant PRMT1, activity-based probe fluorescence polarization | inhibition, % at 2.79 µM | hit rate 1.3% among 370,000;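 active = inhibition above about 21% made by adding two undisclosed values, limit read from the data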
PfGluPho inh = PfG6PD (Plasmodium falciparum) enzyme inhibition; PfGluPho enzyme, NADPH resazurin-diaphorase fluorescence; inhibition, % at 20 µM; hit rate 0.78% among 350,000; AID 504690;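 active = inhibition reaching at least a set limit at 20 µM in the primary screen, cut at about 59% in these data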
PfM18AAP inh = blocks P. falciparum M18 aspartyl aminopeptidase; recombinant PfM18AAP, H-Glu-NHMec fluorogenic cleavage; hit rate 1.2% among 290,000; inhibition, % at 7.35 µM; AID 1822;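 active = inhibition above the campaign mean inhibition over all tested compounds plus 3 SD, cut at about 28% in these data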
Large screens that a line does not name were inactive. The list is not random: actives were taken first. Their share in the collection is about 3.3%.

O=C(CSc1nnc(-c2ccccc2)n1-c1ccccc1)NN=Cc1ccc(-c2ccccc2)cc1	none (no result: PfGluPho inh, PfM18AAP inh)
Cc1nc2ncccn2c1-c1csc(Nc2cccc(C(=O)O)c2)n1	PfM18AAP inh 28.7
CN1CCN(c2cc(N3CCN(C(=O)c4ccco4)CC3)c3c4c(onc24)-c2ccccc2C3=O)CC1	PfGluPho inh 74 (no result: UHRF1 MBD2 ctr, MBD2 inh, PRMT1 FP inh)
COc1ncnc2c1oc1nc(C)c3c(c12)CC(C)(C)OC3	none
CN(CC(=O)Nc1ccc(Cl)c(Cl)c1)C(=O)C1CCCC1	none (no result: PfM18AAP inh)
O=C(CNS(=O)(=O)c1cc2ccccc2s1)N1CCN(c2ccccn2)CC1	none (no result: PfGluPho inh, PfM18AAP inh)
Cc1c(CC(=O)O)c(=O)oc2cc3oc4c(c3cc12)CCCC4	UHRF1 MBD2 ctr 25.6
COc1ccc2[nH]c3c(c(=O)c2c1)CCCC3	none (no result: PfGluPho inh, PfM18AAP inh)
CCCCNc1cccc2c1S(=O)(=O)N[C@H](C)CO2	UHRF1 MBD2 ctr 22 (no result: PfGluPho inh, PfM18AAP inh)
CN1CCN(C(=O)Cn2ncc3c([nH]c4ccccc43)c2=O)CC1	UHRF1 MBD2 ctr 23.0
O=C(c1ccc2n[nH]nc2c1)N1CCN(c2ccc(C(F)(F)F)cn2)CC1	none (no result: PfM18AAP inh)
CCc1ccc(NC(=O)c2cccc(NC3=NC4CS(=O)(=O)CC4S3)c2)cc1 (stereo not drawn)	UHRF1 MBD2 ctr 27
COc1cccc(C(=O)n2ccc3ccc(-c4ccc5ccn(C(=O)c6cccc(OC)c6)c5c4)cc32)c1	none (no result: PfGluPho inh, PfM18AAP inh)
CC(=O)Nc1ccc(SCC(=O)c2ccc(Br)s2)cc1	PRMT1 FP inh 63
O=C1NC(=S)S/C1=C\c1ccc(SCc2ccco2)o1	PfM18AAP inh 37 (no result: UHRF1 MBD2 ctr, MBD2 inh, PRMT1 FP inh)
CCCCCCCCCCCC(=O)NC(Cc1ccc(OC)c([N+](=O)[O-])c1)C(=O)O (stereo not drawn)	none
O=C(/C=C/c1cc([N+](=O)[O-])ccc1OC(F)F)Nc1cccc(OC(F)F)c1	none
COc1cccc(C(=O)N[C@H](C(=O)N2CCC[C@H]2C(=O)NC2CCCC2)C2CCCCC2)c1	none (no result: PfGluPho inh, PfM18AAP inh)
Cc1nc(NC(=O)c2ccccc2)sc1Cc1ccc2c(c1)OCO2	none
CN(C)c1ccc(C(O)c2cc3ccccc3s2)cc1 (stereo not drawn)	none (no result: PfM18AAP inh)
Cc1ccc(SCC(=O)Nc2oc(C)c3c(C)n[nH]c(=O)c23)cc1C	none (no result: PfM18AAP inh)
CC(=O)N/C(N)=N/c1nc(=O)c2ccccc2s1	none
N#CC(C#SN)=C1CCCCC1	PRMT1 FP inh 24, PfM18AAP inh 30
CCOc1ccc2[nH]c3c(NCCc4ccc(OC)c(OC)c4)ncnc3c2c1	UHRF1 MBD2 ctr 45.2
CCN(CC)C(=O)C1=C(C)N(Cc2ccc(OC)cc2)C(=O)C(CC(=O)NCCN2CCOCC2)C1 (stereo not drawn)	UHRF1 MBD2 ctr 22 (no result: PfM18AAP inh)
COc1ccc(OC)c(Nc2nc(-c3c(C)nc4ncccn34)cs2)c1	none
COC(=O)[C@]12C[C@H](CC(=O)NCc3cccs3)C(=O)N(Cc3ccc4c(c3)OCO4)C1=C[C@H](COCc1ccccc1)O[C@@H]2C	none (no result: PfGluPho inh, PfM18AAP inh)
Cc1ccc(OCc2ccc(C(=O)Nc3cc(C)on3)o2)c([N+](=O)[O-])c1	none
OC(CNC1Cc2ccccc2C1)c1ccccc1 (stereo not drawn)	none (no result: UHRF1 MBD2 ctr, MBD2 inh, PRMT1 FP inh)
CCOc1cc(C2C(C#N)=C(N)Oc3n[nH]c(CC)c32)ccc1OCCN1CCOCC1 (stereo not drawn)	UHRF1 MBD2 ctr 22.0
COc1ccccc1NS(=O)(=O)c1cccc(NC(=O)Nc2ccc(Cl)cc2)c1	UHRF1 MBD2 ctr 26
Cc1nnc(-n2cnc3ccccc32)c2ccccc12	UHRF1 MBD2 ctr 21
O=C(COc1ccc(Cl)cc1)OCc1ccc(Cl)cc1	UHRF1 MBD2 ctr 40 (no result: PfM18AAP inh)
CCC(=O)NCC[C@@H]1CCc2ccc3c(c21)CCO3	none (no result: PfGluPho inh, PfM18AAP inh)
CCn1cc(CCC(=O)Nc2ccc(Oc3cccnc3)cc2)c2ccccc21	none (no result: PfGluPho inh, PfM18AAP inh)
Cc1ccc(C)c(NC(=O)CN(C)S(=O)(=O)c2cccc3cccnc23)c1	UHRF1 MBD2 ctr 26.6
Cc1ccc2cccc(OC(=O)/C=C\c3ccccc3)c2n1	UHRF1 MBD2 ctr 27
O=C(O)c1cc(O)c2c(c1)C(=O)c1cc(O)cc(O)c1C2=O	UHRF1 MBD2 ctr 26
COc1ccc(-c2nc3c(C)cc(Br)cn3c2Cc2cccc(F)c2)cc1OC	none (no result: PfGluPho inh, PfM18AAP inh)
O=c1c2ccccc2oc2nc(-c3cccs3)n(CCc3ccccc3)c(=O)c12	none (no result: UHRF1 MBD2 ctr, MBD2 inh, PRMT1 FP inh, PfGluPho inh)
O=c1oc2ccccc2c(NCCO)c1[N+](=O)[O-]	UHRF1 MBD2 ctr 40.6
Cc1ccc(N=Cc2cc3c(cc2[N+](=O)[O-])OCO3)cc1[N+](=O)[O-]	PRMT1 FP inh 25.1 (no result: PfM18AAP inh)
S=c1[nH]nc(Cc2ccc(Br)cc2)n1/N=C/c1ccc(Cl)cc1	PRMT1 FP inh 22.1
CC(C)C(=O)Nc1nc(-c2ccc3c(c2)CCN3C(=O)C2CC2)cs1	none
CCn1c2ccccc2c2cc(NC(=O)C(=O)N3CCOCC3)ccc21	UHRF1 MBD2 ctr 22.9
CCC[C@H]1[C@@H](OC(=O)N2CCCC2)CC[C@@]23CCCN2C(=O)CCC[C@@H]13	none (no result: PfGluPho inh, PfM18AAP inh)
C[C@@H]1C=C(C(=O)O)O[C@H](OCc2ccc(CO)cc2)C1	UHRF1 MBD2 ctr 55
Cc1cccc(NCC(=O)N/N=C\c2ccccn2)c1	none
O=C1C(Cl)=C(Nc2ccc(O)cc2)C(=O)c2ccccc21	PRMT1 FP inh 36.3
Cc1nc2ccccn2c1-c1csc(Nc2cccc(C(=O)O)c2)n1	PfM18AAP inh 30.7
c1ccc(C2=NNC(=NC3CC3)SC2)cc1	PRMT1 FP inh 65
CC(=O)Nc1ccc(Sc2ccccc2C(=O)O)cn1	UHRF1 MBD2 ctr 21
Nc1cc(=O)[nH]c(SCC(=O)NC2CCCc3ccccc32)n1 (stereo not drawn)	none
COc1cc(OC)c2c(=O)c3c(C(=O)O)c(O)ccc3oc2c1	none (no result: PfGluPho inh, PfM18AAP inh)
COc1ccc(CNCc2ccc([N+](=O)[O-])cc2)cc1OC	none
COc1ccc(/C=N/NC(=O)c2nn(-c3ccc(Cl)cc3)c(=O)c3c(N)scc23)cc1	PRMT1 FP inh 24
c1ccc(CSC2=NNC(c3ccccn3)S2)cc1 (stereo not drawn)	none
CCOc1ccccc1NC(=S)N1CCN(c2ccc(O)cc2)CC1	PfM18AAP inh 30
CCc1ccc(S(=O)(=O)/N=C2\C=CC(=O)c3ccccc32)cc1	none (no result: UHRF1 MBD2 ctr, MBD2 inh, PRMT1 FP inh, PfGluPho inh)
CSc1nc(-c2ccco2)nn1C(=O)c1ccco1	none
O=C(N/N=C/c1cn(Cc2cccc(F)c2)c2ccccc12)c1cc(O)cc(O)c1	UHRF1 MBD2 ctr 65.9, MBD2 inh 27.0
CCOc1ccc(NC(=O)CN(C)c2ccc(S(=O)(=O)N3CCOCC3)cn2)cc1OCC	UHRF1 MBD2 ctr 41.3
Cc1ccc(C)c(N=Cc2cc3c(cc2[N+](=O)[O-])OCO3)c1	UHRF1 MBD2 ctr 37.6, PRMT1 FP inh 21.7
CCOC(=O)c1sc2ccc(S(=O)(=O)N3CC(C)CC(C)C3)cc2c1N (stereo not drawn)	PRMT1 FP inh 21
CCN(CCS(=O)(=O)c1ccc(Cl)cc1)C(=O)Nc1ccccc1	none
COc1ccc2o/c(=N\O)c(C(=O)Nc3ccccc3OC)cc2c1	none
COC(=O)c1ccc2nc(C3CCCCC3)c(Cc3ccc(OC)cc3C)n2c1	UHRF1 MBD2 ctr 21.0 (no result: PfGluPho inh, PfM18AAP inh)

Compound activity deposited in PubChem by several laboratories.
